About 8,800 targets were measured; listed, in parts, are those with a hit and a random draw of the rest. About 0.5% of all pairs of compound and target were hits. Values without a mark were called inactive.

Sequence of UniProt Q14671 (Q14671 whole entry, looked up): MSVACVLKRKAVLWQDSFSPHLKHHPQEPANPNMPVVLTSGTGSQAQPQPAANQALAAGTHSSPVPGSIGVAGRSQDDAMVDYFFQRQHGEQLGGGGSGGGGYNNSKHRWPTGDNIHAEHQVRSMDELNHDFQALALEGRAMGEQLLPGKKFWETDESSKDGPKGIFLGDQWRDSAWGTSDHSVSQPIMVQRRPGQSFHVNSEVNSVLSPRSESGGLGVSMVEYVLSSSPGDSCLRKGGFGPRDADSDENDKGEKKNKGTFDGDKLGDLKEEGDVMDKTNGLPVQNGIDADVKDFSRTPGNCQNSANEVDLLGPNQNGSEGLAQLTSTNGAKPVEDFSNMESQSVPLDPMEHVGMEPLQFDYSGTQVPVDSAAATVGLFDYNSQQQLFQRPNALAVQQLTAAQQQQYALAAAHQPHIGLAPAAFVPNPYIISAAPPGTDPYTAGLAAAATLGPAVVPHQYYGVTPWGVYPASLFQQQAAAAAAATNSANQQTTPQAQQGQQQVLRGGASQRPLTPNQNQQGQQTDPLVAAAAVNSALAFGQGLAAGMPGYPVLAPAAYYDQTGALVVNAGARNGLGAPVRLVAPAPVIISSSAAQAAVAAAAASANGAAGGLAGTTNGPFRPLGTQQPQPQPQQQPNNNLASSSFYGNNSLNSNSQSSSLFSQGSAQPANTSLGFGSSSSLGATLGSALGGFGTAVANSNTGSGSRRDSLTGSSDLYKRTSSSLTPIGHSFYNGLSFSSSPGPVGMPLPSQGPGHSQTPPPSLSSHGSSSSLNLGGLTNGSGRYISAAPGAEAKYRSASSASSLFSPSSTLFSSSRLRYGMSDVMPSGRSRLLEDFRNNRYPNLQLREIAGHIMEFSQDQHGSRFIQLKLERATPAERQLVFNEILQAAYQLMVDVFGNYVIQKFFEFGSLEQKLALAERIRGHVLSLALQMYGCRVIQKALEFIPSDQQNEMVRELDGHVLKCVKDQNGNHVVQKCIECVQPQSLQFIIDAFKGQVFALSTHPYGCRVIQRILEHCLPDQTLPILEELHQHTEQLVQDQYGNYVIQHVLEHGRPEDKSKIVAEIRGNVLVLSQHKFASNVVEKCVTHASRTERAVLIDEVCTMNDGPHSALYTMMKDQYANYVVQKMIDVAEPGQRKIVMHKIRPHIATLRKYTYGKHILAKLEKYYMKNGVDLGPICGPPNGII
Sequence of UniProt O75334 (O75334 whole entry, looked up): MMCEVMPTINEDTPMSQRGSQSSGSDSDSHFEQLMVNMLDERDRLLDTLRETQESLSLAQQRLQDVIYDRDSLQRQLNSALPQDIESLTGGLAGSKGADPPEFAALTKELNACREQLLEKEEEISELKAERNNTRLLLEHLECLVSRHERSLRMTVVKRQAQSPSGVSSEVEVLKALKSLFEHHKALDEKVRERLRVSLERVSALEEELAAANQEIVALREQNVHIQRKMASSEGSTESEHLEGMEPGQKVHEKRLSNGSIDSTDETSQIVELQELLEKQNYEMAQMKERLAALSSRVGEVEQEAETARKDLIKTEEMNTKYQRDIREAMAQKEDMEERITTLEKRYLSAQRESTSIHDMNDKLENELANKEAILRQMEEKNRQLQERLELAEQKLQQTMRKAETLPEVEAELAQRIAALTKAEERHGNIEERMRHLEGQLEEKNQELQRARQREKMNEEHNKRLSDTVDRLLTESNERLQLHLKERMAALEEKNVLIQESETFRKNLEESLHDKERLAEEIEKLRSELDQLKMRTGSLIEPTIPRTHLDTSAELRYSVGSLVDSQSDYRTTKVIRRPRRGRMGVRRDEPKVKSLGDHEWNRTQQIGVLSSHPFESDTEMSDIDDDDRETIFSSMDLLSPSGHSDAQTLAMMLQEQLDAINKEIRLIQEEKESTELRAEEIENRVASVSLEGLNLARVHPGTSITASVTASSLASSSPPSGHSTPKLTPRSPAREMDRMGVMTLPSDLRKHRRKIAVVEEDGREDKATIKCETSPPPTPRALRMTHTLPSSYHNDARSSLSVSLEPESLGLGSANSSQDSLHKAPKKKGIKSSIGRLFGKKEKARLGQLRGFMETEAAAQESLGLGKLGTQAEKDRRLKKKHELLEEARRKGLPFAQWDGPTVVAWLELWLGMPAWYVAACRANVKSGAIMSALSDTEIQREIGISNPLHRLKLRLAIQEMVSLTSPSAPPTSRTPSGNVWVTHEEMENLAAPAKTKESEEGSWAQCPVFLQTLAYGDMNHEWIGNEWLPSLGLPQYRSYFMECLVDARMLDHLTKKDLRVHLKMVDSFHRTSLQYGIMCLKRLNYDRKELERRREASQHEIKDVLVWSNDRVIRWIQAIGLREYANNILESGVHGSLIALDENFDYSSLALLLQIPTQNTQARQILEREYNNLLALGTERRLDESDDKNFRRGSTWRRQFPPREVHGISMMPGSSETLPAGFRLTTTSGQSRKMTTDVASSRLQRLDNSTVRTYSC
Sequence of UniProt P13861 (P13861 whole entry, looked up): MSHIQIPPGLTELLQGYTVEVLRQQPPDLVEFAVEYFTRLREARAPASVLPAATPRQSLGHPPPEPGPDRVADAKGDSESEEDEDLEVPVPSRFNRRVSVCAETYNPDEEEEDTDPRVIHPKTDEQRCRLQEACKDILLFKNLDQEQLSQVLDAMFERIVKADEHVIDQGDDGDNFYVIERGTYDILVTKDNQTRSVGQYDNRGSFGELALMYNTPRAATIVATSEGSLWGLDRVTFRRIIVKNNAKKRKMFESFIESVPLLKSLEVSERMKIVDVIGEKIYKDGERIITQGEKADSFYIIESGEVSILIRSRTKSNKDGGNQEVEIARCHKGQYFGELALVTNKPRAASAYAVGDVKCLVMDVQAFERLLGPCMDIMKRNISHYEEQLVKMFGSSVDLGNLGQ
Sequence of UniProt Q13356 (Q13356 whole entry, looked up): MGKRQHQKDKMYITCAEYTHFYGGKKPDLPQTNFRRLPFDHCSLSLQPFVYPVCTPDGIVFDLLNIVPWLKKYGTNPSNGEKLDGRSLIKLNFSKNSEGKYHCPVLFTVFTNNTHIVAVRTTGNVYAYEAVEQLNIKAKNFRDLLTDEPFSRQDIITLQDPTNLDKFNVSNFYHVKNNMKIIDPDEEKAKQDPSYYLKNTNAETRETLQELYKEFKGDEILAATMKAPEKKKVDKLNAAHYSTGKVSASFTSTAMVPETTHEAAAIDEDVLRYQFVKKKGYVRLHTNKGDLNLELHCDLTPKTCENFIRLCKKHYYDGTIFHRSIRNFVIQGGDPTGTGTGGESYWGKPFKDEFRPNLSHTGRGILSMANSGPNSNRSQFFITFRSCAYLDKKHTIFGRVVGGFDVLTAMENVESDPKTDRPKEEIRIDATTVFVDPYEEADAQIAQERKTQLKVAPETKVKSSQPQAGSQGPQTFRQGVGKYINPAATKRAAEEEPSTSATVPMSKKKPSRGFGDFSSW
Sequence of UniProt Q8N4L2 (Q8N4L2 whole entry, looked up): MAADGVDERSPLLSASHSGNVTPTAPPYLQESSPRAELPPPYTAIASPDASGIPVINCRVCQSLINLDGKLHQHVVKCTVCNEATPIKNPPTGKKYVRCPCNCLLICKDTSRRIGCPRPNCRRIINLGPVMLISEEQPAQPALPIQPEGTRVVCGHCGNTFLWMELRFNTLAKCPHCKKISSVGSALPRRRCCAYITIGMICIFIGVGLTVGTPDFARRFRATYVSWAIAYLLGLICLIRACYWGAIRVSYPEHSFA
Sequence of UniProt O00408 (O00408 whole entry, looked up): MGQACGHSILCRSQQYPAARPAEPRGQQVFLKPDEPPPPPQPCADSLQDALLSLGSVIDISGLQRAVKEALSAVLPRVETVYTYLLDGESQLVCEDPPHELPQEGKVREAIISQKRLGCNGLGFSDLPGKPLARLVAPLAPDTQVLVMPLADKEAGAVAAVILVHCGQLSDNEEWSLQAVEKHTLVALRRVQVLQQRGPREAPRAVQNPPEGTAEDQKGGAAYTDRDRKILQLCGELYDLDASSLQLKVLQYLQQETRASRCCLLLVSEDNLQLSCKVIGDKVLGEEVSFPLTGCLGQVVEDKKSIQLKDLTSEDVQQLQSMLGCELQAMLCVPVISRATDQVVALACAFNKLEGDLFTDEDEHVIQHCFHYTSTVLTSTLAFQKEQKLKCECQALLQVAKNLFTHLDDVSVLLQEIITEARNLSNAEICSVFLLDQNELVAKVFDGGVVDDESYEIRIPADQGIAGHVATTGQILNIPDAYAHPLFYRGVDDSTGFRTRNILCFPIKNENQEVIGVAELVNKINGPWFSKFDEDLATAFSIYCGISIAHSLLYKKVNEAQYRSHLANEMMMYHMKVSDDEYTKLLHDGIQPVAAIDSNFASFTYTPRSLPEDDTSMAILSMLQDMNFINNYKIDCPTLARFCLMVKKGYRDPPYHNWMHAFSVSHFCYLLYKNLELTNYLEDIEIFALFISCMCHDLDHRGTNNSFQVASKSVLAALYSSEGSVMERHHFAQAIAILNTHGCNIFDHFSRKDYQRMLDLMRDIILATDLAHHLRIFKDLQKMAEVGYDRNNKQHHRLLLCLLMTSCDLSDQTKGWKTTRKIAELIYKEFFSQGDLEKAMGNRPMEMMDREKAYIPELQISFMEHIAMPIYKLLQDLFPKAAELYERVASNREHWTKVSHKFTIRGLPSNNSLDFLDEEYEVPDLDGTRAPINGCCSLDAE
Sequence of UniProt Q15054 (Q15054 whole entry, looked up): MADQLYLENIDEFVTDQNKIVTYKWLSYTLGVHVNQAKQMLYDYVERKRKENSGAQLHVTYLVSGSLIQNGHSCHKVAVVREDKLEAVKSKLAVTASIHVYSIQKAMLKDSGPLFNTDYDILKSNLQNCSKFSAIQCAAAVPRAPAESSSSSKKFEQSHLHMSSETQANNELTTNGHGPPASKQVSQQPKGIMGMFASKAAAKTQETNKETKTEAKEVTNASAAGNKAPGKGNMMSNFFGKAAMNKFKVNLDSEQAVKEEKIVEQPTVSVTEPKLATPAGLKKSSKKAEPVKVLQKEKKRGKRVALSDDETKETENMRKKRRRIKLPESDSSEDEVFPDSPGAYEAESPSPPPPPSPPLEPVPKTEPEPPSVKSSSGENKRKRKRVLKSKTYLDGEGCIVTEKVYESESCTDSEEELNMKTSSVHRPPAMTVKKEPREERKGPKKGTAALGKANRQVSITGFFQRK

Compound in the assay: Cc1nc(Nc2ncc(C(=O)Nc3c(C)cccc3Cl)s2)cc(N2CCN(CCO)CC2)n1 [dasatinib]
In words: log2 fold change, soluble protein after heating vs DMSO (PISA); higher = thermal stabilisation; K562 lysate, 10 uM; active = over 0.2 and 3.5 SD of the protein, either way, in both replicates (recomputed). In outline: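 Values give the log-two fold change in thermal stability against solvent controls, from duplicates. Crude K562 extract at 1 mg/mL protein, made by dounce homogenisation in PBS pH 7.4 with 1 mM MgCl2, was treated with 10 μM compound for 30 min. After 3 min heating across 48°C-58°C, aliquots were pooled, adjusted to 0.5% NP-40 at 4°C and centrifuged at 21,000xg for 90 min. The supernatant was measured by TMTpro 16plex LC-MS/MS with channel sums equalised.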
Turning to PRRC2A (UniProt P48634), the log2 fold change was 0.004.
Under PSMB9 (UniProt P28065) stands -0.031; under PRKAR2A (UniProt P13861), -0.065.
With PLEKHF1 (UniProt Q96S99), the log2 fold change was -0.016.
Turning to QKI (UniProt Q96PU8), the log2 fold change is -0.02.
Take PGRMC1 (UniProt O00264): the log2 fold change is 0.026.
As for PYURF (UniProt Q96I23), the log2 fold change is 0.002.
With PRKAB2 (UniProt O43741), the log2 fold change is -0.049.
As for PHKA1 (UniProt P46020), the log2 fold change was -0.138.
As for PUS1 (UniProt Q9Y606), the figure is -0.01; as for POC5 (UniProt Q8NA72), -0.159; as for PELO (UniProt Q9BRX2), 0.052.
Regarding PPIL2 (UniProt Q13356), the log2 fold change was 0.064.
Under PUM1 isoform 3 (UniProt Q14671) stands -0.027.
On to PTPN7 isoform 3 (UniProt P35236), for which the log2 fold change is -0.088.
Take PDCD6IP isoform 2 (UniProt Q8WUM4): the log2 fold change is -0.042.
As to PRPH isoform 2 (UniProt P41219), the log2 fold change is -0.019.
For PIR (UniProt O00625), the log2 fold change is 0.027.
As for PTGR2 (UniProt Q8N8N7), the log2 fold change is 0.012.
Take PPP2R5C isoform 5 (UniProt Q13362): the log2 fold change is -0.053.
Turning to PFKFB3 isoform 4 (UniProt Q16875), the log2 fold change is -0.088.
Consider PFDN2 (UniProt Q9UHV9), for which the log2 fold change was 0.008.
Consider PPFIA2 (UniProt O75334), for which the log2 fold change is -0.064.
In the case of PCYT1B (UniProt Q9Y5K3), the log2 fold change was 0.
As for PPP1R11 (UniProt O60927), the figure is -0.051; as for PMS2 (UniProt P54278), -0.1; as for PLXNB2 (UniProt O15031), -0.036.
Take PUS3 (UniProt Q9BZE2): the log2 fold change is -0.063.
For PSTPIP2 (UniProt Q9H939), the log2 fold change was -0.056.
PGPEP1 (UniProt Q9NXJ5): the log2 fold change is -0.067.
With PTPN6 isoform 4 (UniProt P29350), the log2 fold change is 0.028.
In the case of PDE2A (UniProt O00408), the log2 fold change was 0.042.
Turning to PPIL3 (UniProt Q9H2H8), the log2 fold change was -0.049.
Under PI4K2B (UniProt Q8TCG2) stands -0.021; under PRIM2 (UniProt P49643), -0.038; under PFN1 (UniProt P07737), 0.022.
For PIP4P2 (UniProt Q8N4L2), the log2 fold change is -0.171.
Under PLEKHO2 (UniProt Q8TD55) stands -0.096; under POLD3 (UniProt Q15054), -0.002.

The record behind these values is the supplement of paper PMC10849652.
